For eight sequences, binding signal results are on record in paper PMC8384837, “Expanding the binding specificity for RNA recognition by a PUF domain”.

Test in all cases: yeast three-hybrid, YBZ-1, SC-Leu-His + 0.5 mM 3-AT, 4 days
Holding throughout (conditions): tags: N-Gal4 AD-HA kept; label: inside an RPR1-promoter hybrid RNA with tandem MS2 sites; ssRNA

The target of one assay is PUM1 PUF domain R2-AKP (Homo sapiens, UniProt Q14671 828-1176, N899A;Y900K;Q903P). A digest of the protocol: (§1)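 The interaction score is the log change in how often each variant appears, from input to selection. Frequencies came from PCR-amplified, Illumina-sequenced repeat regions of Pumilio-1 PUF domain libraries grown in strain YBZ-1 (LexA–MS2 coat fusion, HIS3 reporter) alongside matching RNA elements. Input plates were SC-Leu and selection plates were SC-Leu-His + 0.5 mM 3-AT, each for four days, and the log2 calculation used a pseudocount of 1 where a variant was absent.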

For a further assay, the target named is PUM1 PUF domain R3-KSR (Homo sapiens, UniProt Q14671 828-1176, C935K;R936S;Q939R). A digest of the protocol: as §1
The target of a further assay is PUM1 PUF domain R7-GSV (Homo sapiens, UniProt Q14671 828-1176, S1079G;N1080S;E1083V). A digest of the protocol:
as §1

The next assay concerns the target PUM1 PUF domain R7-QPG (Homo sapiens, UniProt Q14671 828-1176, S1079Q;N1080P;E1083G). A digest of the protocol:
as §1

In the next assay the target is PUM1 PUF domain R5-KRY (Homo sapiens, UniProt Q14671 828-1176, C1007K;Q1011Y). A digest of the protocol: as §1
The next assay has as its target PUM1 PUF domain R5-GLR (Homo sapiens, UniProt Q14671 828-1176, C1007G;R1008L;Q1011R). A digest of the protocol:
as §1

The target in another assay is PUM1 PUF domain R5-RLT (Homo sapiens, UniProt Q14671 828-1176, C1007R;R1008L;Q1011T). A digest of the protocol: as §1
Another assay has as its target PUM1 PUF domain R4-EFD (Homo sapiens, UniProt Q14671 828-1176, N971E;H972F;Q975D). A digest of the protocol:
as §1

The next assay addresses PUM1 PUF domain R4-GQS (Homo sapiens, UniProt Q14671 828-1176, N971G;H972Q;Q975S). A digest of the protocol:
as §1

In another assay the target is PUM1 PUF domain R8-RHD (Homo sapiens, UniProt Q14671 828-1176, N1122R;Y1123H;Q1126D). A digest of the protocol:
as §1

Take “GGCUAGAACUAGUGGAUCCCCCGGCGCCCGGCGGCUCGAGCCCGGGUAAGUGUAAAGAGUCUGCAUGCCGCCGGGCGCCAUGCCUGCAGGUCGACUCUAGAAAACAUG”: in the assay with PUM1 PUF domain R2-AKP, the binding signal is 3.58 log2 enrichment (interaction score). Turning to “GGCUAGAACUAGUGGAUCCCCCGGCGCCCGGCGGCUCGAGCCCGGGUAAGUGUAAGUAGUCUGCAUGCCGCCGGGCGCCAUGCCUGCAGGUCGACUCUAGAAAACAUG”, in the assay with PUM1 PUF domain R3-KSR, the binding signal is 1.19 log2 enrichment (interaction score).

Consider “GGCUAGAACUAGUGGAUCCCCCGGCGCCCGGCGGCUCGAGCCCGGGUAAGUUUAAAUAGUCUGCAUGCCGCCGGGCGCCAUGCCUGCAGGUCGACUCUAGAAAACAUG”, for which the binding signal is 2.83 log2 enrichment (interaction score) in the assay with PUM1 PUF domain R7-GSV and 4.67 log2 enrichment (interaction score) with PUM1 PUF domain R7-QPG. With “GGCUAGAACUAGUGGAUCCCCCGGCGCCCGGCGGCUCGAGCCCGGGUAAGUGUCAAUAGUCUGCAUGCCGCCGGGCGCCAUGCCUGCAGGUCGACUCUAGAAAACAUG”, the values for the binding signal with PUM1 PUF domain R5-KRY, in the assay with PUM1 PUF domain R5-GLR and with PUM1 PUF domain R5-RLT were 4.04 log2 enrichment (interaction score), 2.62 log2 enrichment (interaction score) and 2.62 log2 enrichment (interaction score), respectively. On to “GGCUAGAACUAGUGGAUCCCCCGGCGCCCGGCGGCUCGAGCCCGGGUAAGUGUACAUAGUCUGCAUGCCGCCGGGCGCCAUGCCUGCAGGUCGACUCUAGAAAACAUG”, for which the binding signal in the assay with PUM1 PUF domain R4-EFD is 2.47 log2 enrichment (interaction score). “GGCUAGAACUAGUGGAUCCCCCGGCGCCCGGCGGCUCGAGCCCGGGUAAGUGUAAAUAGUCUGCAUGCCGCCGGGCGCCAUGCCUGCAGGUCGACUCUAGAAAACAUG”: the binding signal in the assay with PUM1 PUF domain R4-GQS is 2.47 log2 enrichment (interaction score); in the assay with PUM1 PUF domain R5-GLR, 1.61 log2 enrichment (interaction score); with PUM1 PUF domain R4-EFD, 2.17 log2 enrichment (interaction score).

Turning to “GGCUAGAACUAGUGGAUCCCCCGGCGCCCGGCGGCUCGAGCCCGGGUAAGUGUAAUUAGUCUGCAUGCCGCCGGGCGCCAUGCCUGCAGGUCGACUCUAGAAAACAUG”, in the assay with PUM1 PUF domain R3-KSR, the binding signal is 4.1 log2 enrichment (interaction score). For the sequence “GGCUAGAACUAGUGGAUCCCCCGGCGCCCGGCGGCUCGAGCCCGGGUAAGCGUAAAUAGUCUGCAUGCCGCCGGGCGCCAUGCCUGCAGGUCGACUCUAGAAAACAUG”, the binding signal with PUM1 PUF domain R8-RHD was 5.28 log2 enrichment (interaction score).
